# Laboratory results taken from PubChem BioAssay AID651813 (National Center for Advancing Translational Sciences (NCATS), 2012).
# Among all 2,100 compounds or so, about 1,100 (52%) were called active. Not shown: some 27% with an inconclusive outcome. Calls follow the shape of the dose curve; as a rule, active = well fitted inhibition curve with a large enough effect; inconclusive = small, poorly fitted or top-dose-only effect; inactive = no such curve, though single readings can be large or run the other way. So high a share suggests a set chosen from earlier hits. This is one part of the list.
# Target: DNA dC->dU-editing enzyme APOBEC-3G (Homo sapiens) (UniProt Q9HC16)
# Experiment: qHTS for inhibitors of Vif-A3G interactions: Cherry picks counterscreen;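 also: hits raise yellow fluorescence by blocking Vif-driven A3G-eYFP degradation; nearly all actives have a fitted effect of over 70% in size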;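 as to max response: max response given as percent of control signal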
# Conditions: HeLa A3G-eYFP + Vif (tagged APOBEC3G with the HIV-1 protein that degrades it), eYFP fluorescence, 24 h
# Procedure, shortened: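 Readout is eYFP fluorescence (488 nm excitation, 500-530 nm emission) measured on Acumen Explorer after 24 h compound exposure, several concentrations, at 37 deg C. Cells: HeLa stably co-expressing Vif and C-terminally eYFP-tagged A3G; MG132 positive control.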
# Potency is read from the fitted curve at half-maximal effect.
# Chain of DNA dC->dU-editing enzyme APOBEC-3G (Homo sapiens) (Q9HC16 whole entry, looked up): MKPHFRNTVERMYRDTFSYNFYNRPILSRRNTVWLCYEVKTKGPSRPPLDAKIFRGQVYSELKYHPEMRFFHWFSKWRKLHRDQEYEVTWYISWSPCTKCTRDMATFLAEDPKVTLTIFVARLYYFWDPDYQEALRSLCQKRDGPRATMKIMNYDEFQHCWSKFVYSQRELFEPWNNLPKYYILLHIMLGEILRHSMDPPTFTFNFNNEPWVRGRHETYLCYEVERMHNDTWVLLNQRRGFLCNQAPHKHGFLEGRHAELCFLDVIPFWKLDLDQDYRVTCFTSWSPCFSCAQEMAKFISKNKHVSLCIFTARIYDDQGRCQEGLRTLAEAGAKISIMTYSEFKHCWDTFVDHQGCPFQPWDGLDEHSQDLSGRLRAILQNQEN
SMILES,max response,Potency
CCOC(=O)c1sc2cc([N+](=O)[O-])cc(SCC(C)C)c2c1N,,2.31 µM (active)
C(=Cc1c[nH]c2ccccc12)c1nccc2ccccc12,,20.6 µM (active)
CCN(CCCN(C)C)c1ccc(/C=C/c2ccnc3ccccc23)cc1,,18.4 µM (active)
Cc1cc(C(=O)N/N=C/c2ccc3c(c2)OCO3)c2ccccc2n1,,7.9 µM (active)
N#Cc1cccc(NC(=O)CSc2ccc3c4c(cccc24)C(=O)c2ccccc2-3)c1,,4.61 µM (active)
C=C(C(=O)c1ccccc1)C(NC(C)(C)C)c1ccccc1 (stereo not given),,14 µM (active)
CCOc1cc(/C=C2\CN(C)C/C(=C\c3ccc(O)c(OCC)c3)C2=O)ccc1O,,5.59 µM (active)
O=C(c1cc(-c2ccncc2)nc2ccccc12)N1CCN(c2ccccn2)CC1,,9.94 µM (active)
CC(=O)Oc1c(-c2ccc(Br)o2)oc2ccccc2c1=O,-10.4% (inactive),
COc1ccc(-c2cnc3c(NC=O)cc(-c4ccoc4)cn23)cc1OC,,11.2 µM (active)
CC1Sc2ccc(C(=O)NCc3ccccn3)cc2NC1=O (stereo not given),3.16% (inactive),
CC(C)CC[n+]1ccccc1/C=C/c1ccc(N(C)C)cc1,,16.4 µM (active)
c1ccc2[nH]c(NN=C3CCCCCC3)nc2c1,0.674% (inactive),
CC(=O)Nc1cccc(-c2ccnc3c2CC(C(=O)NCc2cccs2)O3)c1 (stereo not given),,2.23 µM (active)
CCOC(=O)N1CCN(C(=O)c2cc(-c3ccc(OCC)cc3)nc3ccccc23)CC1,,7.04 µM (active)
CN(C)c1ccc(C2C=C(c3ccccc3)Nc3nnnn32)cc1 (stereo not given),,23.1 µM (active)
Cc1ccc(/C=N/NC(=O)CCCOc2ccc(Cl)cc2Cl)cc1,,7.9 µM (active)
COc1ccc(NC(=O)/C(C#N)=C/C=C/c2ccco2)cc1,,11.2 µM (active)
COc1ccc(S(=O)(=O)NCc2ccccn2)cc1NC(=O)c1ccc(C)cc1,,11.2 µM (active)
N#C/C(=C/c1ccc(O)c(O)c1)c1nc2ccccc2[nH]1,,3.14 µM (active)
Cc1ccc(N2C(=O)CS/C2=C(\C(Cl)=C(Cl)Cl)[N+](=O)[O-])cc1,1.1% (inactive),
CC1=CC(C)(C)NC(=S)N1c1ccc2ccccc2c1,5% (inactive),
Cc1cccc(Cn2c(=O)n(CCCC(=O)NCc3ccco3)c(=O)c3ccccc32)c1,,14 µM (active)

SMILES,max response,Potency
COc1ccc(CCNC(=O)CC2(CC3=NS(=O)(=O)c4ccccc4N3)CCCC2)cc1OC,-1.6% (inactive),
COc1ccc(COc2cc(-c3cccc(OC)c3)nc3ccc(NC(=O)c4ccc(OC)cc4)cc23)cc1,,3.53 µM (active)
Cc1nc(NC(=O)/C=C/c2ccco2)sc1C,,6.27 µM (active)
COc1ccc(-c2ccc3c(c2)S(=O)(=O)c2cccc(C(=O)NCc4cccc(OC(F)(F)F)c4)c2C3=O)cc1OC,,3.26 µM (active)
Cc1cc(/C=C2\SC(=S)N(Cc3ccco3)C2=O)c(C)n1-c1ccccc1,,23.1 µM (active)
COc1cccc(N2CC(O)=C(c3nc4ccccc4c(=O)[nH]3)C2=N)c1,,2.23 µM (active)
COc1ccc(C2C(C#N)=C(N)Oc3cc(N)ccc32)cc1OC (stereo not given),,9.94 µM (active)
CCc1ccc(C(=O)NC(=S)Nc2ccc(N3CCOCC3)cc2)cc1,0.165% (inactive),
CN(C)CCOc1ccc2c(c1)C(=O)C(=Cc1ncc([N+](=O)[O-])n1C)C2,,8.86 µM (active)
CN(C)c1ccc(/C=C/c2ccnc3c(Cl)ccc(Cl)c23)cc1,,3.26 µM (active)
COc1cc(/C=C2/SC(=Nc3ccc(O)cc3)NC2=O)ccc1O,,14.6 µM (active)
Cc1cc(N2CCCC2)ccc1/C=C1/C(=O)N(C)C(=S)N1C,40% (inactive),
CC(C)C1C(=O)N(Cc2cn(CCC3OCCCO3)nn2)CCS(=O)(=O)N1Cc1ccc(-c2cccc(CO)c2)cc1 (stereo not given),-8.99% (inactive),
COc1ccc(S(=O)(=O)Nc2cccc3ccccc23)cc1,,5.17 µM (active)
CC(=O)N1CCc2nc3sc(C(=O)c4ccc(F)cc4)c(N)c3c(C(F)(F)F)c2C1,,18.4 µM (active)
CCN1/C(=C/C=C2/SC(=Nc3cccc4ncccc34)N(C)C2=O)Sc2ccccc21,,4.11 µM (active)
CN(C)c1ccc(/C=C/c2ccnc3ccccc23)c(N)c1,,2.91 µM (active)
CCCCn1c(NC(=O)c2ccco2)c(S(=O)(=O)c2ccc(C)cc2)c2nc3ccccc3nc21,,20.6 µM (active)
Nc1nc(SCc2ccc(Cl)cc2Cl)nc2nc3c(cc12)CCCC3,,23.1 µM (active)
Clc1ccccc1/C=N/NC1=Nc2cccc3cccc1c23,,9.2 µM (active)
Cc1sc2ncnc(SCC(=O)NC(C)(C)C)c2c1C,-17.9% (inactive),
O=C(N/N=C/c1ccc2c(c1)OCO2)c1cc(-c2ccco2)nc2ccccc12,,9.94 µM (active)
